The values that follow come from paper PMC8384837, “Expanding the binding specificity for RNA recognition by a PUF domain”.

Common to all, as to experiment: yeast three-hybrid, YBZ-1, SC-Leu-His + 0.5 mM 3-AT, 4 days
Settings in all cases: tags: N-Gal4 AD-HA kept; label: inside an RPR1-promoter hybrid RNA with tandem MS2 sites; ssRNA

The target in one experiment is PUM1 PUF domain R3-KHV (Homo sapiens, UniProt Q14671 828-1176, C935K;R936H;Q939V). The method, boiled down:
(§1)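 The interaction score is the log change in variant frequency from input to selection. Scores were computed in log2 with a pseudocount of 1 for absent variants, using Illumina sequencing of PCR-amplified repeat regions. The input came from four days on SC-Leu and the selection from four days on SC-Leu-His + 0.5 mM 3-AT. The cells were strain YBZ-1 (LexA–MS2 coat fusion, HIS3 reporter) co-expressing Pumilio-1 PUF domain libraries and matching RNA elements from a centromeric plasmid.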

A further experiment addresses PUM1 PUF domain R3-ARG (Homo sapiens, UniProt Q14671 828-1176, C935A;Q939G). The method, boiled down:
as §1

The target in another experiment is PUM1 PUF domain R8-KYC (Homo sapiens, UniProt Q14671 828-1176, N1122K;Q1126C). In a few lines:
as §1

In the next experiment the target is PUM1 PUF domain R8-PWS (Homo sapiens, UniProt Q14671 828-1176, N1122P;Y1123W;Q1126S). The method, boiled down:
as §1

A further experiment has as its target PUM1 PUF domain R8-KYQ (Homo sapiens, UniProt Q14671 828-1176, N1122K). In a few lines:
as §1

Another experiment deals with PUM1 PUF domain R5-QKN (Homo sapiens, UniProt Q14671 828-1176, C1007Q;R1008K;Q1011N). In a few lines: as §1
Chain of PUM1 PUF domain R5-QKN (Q14671 828-1176 C1007Q/R1008K/Q1011N): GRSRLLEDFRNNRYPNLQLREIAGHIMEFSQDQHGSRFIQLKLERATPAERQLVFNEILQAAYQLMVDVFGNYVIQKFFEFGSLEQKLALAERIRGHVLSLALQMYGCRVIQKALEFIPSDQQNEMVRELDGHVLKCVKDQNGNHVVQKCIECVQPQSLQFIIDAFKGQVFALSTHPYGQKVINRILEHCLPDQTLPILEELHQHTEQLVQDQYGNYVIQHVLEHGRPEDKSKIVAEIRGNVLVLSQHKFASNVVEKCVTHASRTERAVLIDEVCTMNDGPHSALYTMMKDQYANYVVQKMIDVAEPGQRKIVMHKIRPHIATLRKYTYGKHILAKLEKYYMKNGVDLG

Chain of PUM1 PUF domain R8-KYC (Q14671 828-1176 N1122K/Q1126C): as the sequence (Q14671 828-1176 C1007Q/R1008K/Q1011N) above, with Q180C, K181R, N184Q, N295K, Q299C counted along it
Chain of PUM1 PUF domain R3-ARG (Q14671 828-1176 C935A/Q939G): as the sequence (Q14671 828-1176 C1007Q/R1008K/Q1011N) above, with C108A, Q112G, Q180C, K181R, N184Q counted along it
Chain of PUM1 PUF domain R8-PWS (Q14671 828-1176 N1122P/Y1123W/Q1126S): as the sequence (Q14671 828-1176 C1007Q/R1008K/Q1011N) above, with Q180C, K181R, N184Q, N295P, Y296W, Q299S counted along it
Chain of PUM1 PUF domain R3-KHV (Q14671 828-1176 C935K/R936H/Q939V): as the sequence (Q14671 828-1176 C1007Q/R1008K/Q1011N) above, with C108K, R109H, Q112V, Q180C, K181R, N184Q counted along it
Chain of PUM1 PUF domain R8-KYQ (Q14671 828-1176 N1122K): as the sequence (Q14671 828-1176 C1007Q/R1008K/Q1011N) above, with Q180C, K181R, N184Q, N295K counted along it

For the sequence “GGCUAGAACUAGUGGAUCCCCCGGCGCCCGGCGGCUCGAGCCCGGGUAAGUGUAAUUAGUCUGCAUGCCGCCGGGCGCCAUGCCUGCAGGUCGACUCUAGAAAACAUG”, the binding signal is 2.96 log2 enrichment (interaction score) with PUM1 PUF domain R3-KHV and 0.5 log2 enrichment (interaction score) with PUM1 PUF domain R3-ARG.

As to “GGCUAGAACUAGUGGAUCCCCCGGCGCCCGGCGGCUCGAGCCCGGGUAAGUGUAAAUAGUCUGCAUGCCGCCGGGCGCCAUGCCUGCAGGUCGACUCUAGAAAACAUG”, the binding signal in the experiment with PUM1 PUF domain R3-ARG is 3.94 log2 enrichment (interaction score); with PUM1 PUF domain R8-KYC, 2.79 log2 enrichment (interaction score); in the experiment with PUM1 PUF domain R8-PWS it was 2.42 log2 enrichment (interaction score); with PUM1 PUF domain R8-KYQ, 5.9 log2 enrichment (interaction score).

With “GGCUAGAACUAGUGGAUCCCCCGGCGCCCGGCGGCUCGAGCCCGGGUAAGUGUCAAUAGUCUGCAUGCCGCCGGGCGCCAUGCCUGCAGGUCGACUCUAGAAAACAUG”, the binding signal with PUM1 PUF domain R5-QKN is 2.32 log2 enrichment (interaction score).

As to “GGCUAGAACUAGUGGAUCCCCCGGCGCCCGGCGGCUCGAGCCCGGGUAAGCGUAAAUAGUCUGCAUGCCGCCGGGCGCCAUGCCUGCAGGUCGACUCUAGAAAACAUG”, the binding signal with PUM1 PUF domain R8-KYC is 6.06 log2 enrichment (interaction score).
